Measurements published in PubChem BioAssay (NCATS).
Inconclusive results are not listed. Activity calls are given as the source filed them. Unless noted, calls come from the whole dose curve; as a rule, active = well fitted curve in either direction with a large enough effect (not every such curve was filed as active); inconclusive = small, poorly fitted or top-dose-only effect, or another doubt; inactive = flat fitted curve, though single readings scatter.

Assays:
[1] = target: Lysosomal acid glucosylceramidase (Homo sapiens) (UniProt P04062); assay: Glucocerebrosidase-p2 (AID 348; in the data active = potency below about 10 µM; note: potency is the fitted concentration of half-maximal effect); details: purified GBA, blue fluorogenic substrate, 40 min
Outline: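 Compounds titrated from 0.6 nM upwards against 0.2 nM enzyme in pH 5.9 citric acid/KH2PO4, taurocholate, tween-20; blue fluorogenic substrate 80 uM, 40 min room temperature, stopped and read Ex 365/Em 440 for AC50.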

[2] = AP1 Signaling Pathway (AID 357); details: ME-180 AP-1-bla reporter, EGF-induced, beta-lactamase ratio, 5 h; at 7.69 µM (top of the series) unless noted;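 note: ME-180 reporter cells stimulated with EGF at its EC50 level; % is set by controls: 0 for no effect and ±100 for the full control effect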
Outline: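 Titration-series screen for positive or negative modulators of EC50 EGF-induced signaling in ME-180 cells carrying an AP-1-driven beta-lactamase reporter. After 5 hours at 37 degrees Celsius, CCF4 460nm/530nm emission ratio gave %Activity; AC50 values derived.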

[3] = target: Cytochrome P450 1A2 (Homo sapiens) (UniProt P05177); assay: p450-cyp1a2 (AID 410; calls by dose curve;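 note: -100% = full effect of reference inhibitor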); details: recombinant CYP1A2, luciferin-ME demethylation, luminescence; series mostly up to 11.4 µM
Outline: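 Human CYP1A2 (20nM) demethylated Luciferin-ME at its Km (100uM) in 100mM KPO4. After 10 min compound preincubation, NADPH regeneration ran the reaction 60 min at room temperature. Luciferin was read by luminescence, normalized to 57 uM furafylline.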

[4] = NFAT Signaling Pathway (AID 444); details: Jurkat NFAT-bla M1, carbachol, beta-lactamase ratio, 5 h; at 7.69 µM (top of the series) unless noted;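 note: carbachol stimulus at about its EC50 of 1 µM final; % is set by controls: 0 for no effect and ±100 for the full control effect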
Outline: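 Jurkat cells carrying an NFAT-driven β-lactamase reporter and co-transfected muscarinic M1 receptor were treated with compound plus carbachol (1 uM final, an EC50 level) for 5 h at 37 °C. CCF4 loading followed for 1 h at RT; 460/530 nm ratio gave %activity.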

[5] = Stat Signaling Pathway (AID 446); details: ME-180 (cervical carcinoma) SIE beta-lactamase reporter, IL-6 stimulated, 5 h; at 7.69 µM (top of the series) unless noted;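 note: ME-180 cervical cancer cells given 40 pM IL-6 alongside compound; SIE-controlled beta-lactamase reporter measured as 460/530 nm FRET emission ratio; % is set by controls: 0 for no effect and ±100 for the full control effect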
Outline: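 IL-6/STAT signaling read in ME-180 cells via an SIE beta-lactamase reporter. Stimulus was 40 pM IL-6 (its AC50) for 5 hrs, so both activation and inhibition register.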

[6] = target: Glucocorticoid receptor (Homo sapiens) (UniProt P04150); assay: GR-GFP Redistribution (AID 450;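 active = compounds whose dose series gives a full or clear partial fitted curve of increased nuclear translocation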; note: potency is the fitted concentration of half-maximal effect); details: U2OS GR-GFP nuclear translocation, laser cytometry, 2 h
[7] = target: Glucocorticoid receptor (Homo sapiens) (UniProt P04150); assay: GR-EFC Redistribution (AID 451; calls by dose curve; note: potency is the fitted concentration of half-maximal effect); details: CHO-K1 GR-EFC translocation, beta-gal luminescence, 2 h
Outline: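 CHO-K1 cells stably expressing nuclear-localized β-gal enzyme acceptor and GR fused C-terminally to the enzyme donor fragment; ligand-driven nuclear translocation restores β-gal by complementation. Compounds titrated up to 46 uM final, 2 h at 37 °C; luminescence read.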

[8] = target: Mitogen-activated protein kinase 10 (Mus musculus) (UniProt Q61831); assay: JNK3 AlphaScreen Assay (AID 530); details: JNK3 lysate, c-Jun phosphorylation; series mostly up to 57.1 µM;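 note: kinase came from lysate of stimulated human HepG2 cells; signal reports phosphorylation of biotinylated GST-cJun 1-79 at Ser73 with 10 µM ATP; % is set by controls: 0 for no effect and ±100 for the full control effect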
Outline: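 JNK3 came from HepG2 lysates pre-activated with IL-1beta and TNF-alpha and phosphorylated biotinylated GST-cJun (1-79) at 10 uM ATP, pH 7.6, room temperature. Compounds were titrated. AlphaScreen signal used anti-phospho-cJun (Ser73) antibody.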

Glucocorticoid receptor (Homo sapiens), sequence (P04150 whole entry, looked up, the tested form may be a part): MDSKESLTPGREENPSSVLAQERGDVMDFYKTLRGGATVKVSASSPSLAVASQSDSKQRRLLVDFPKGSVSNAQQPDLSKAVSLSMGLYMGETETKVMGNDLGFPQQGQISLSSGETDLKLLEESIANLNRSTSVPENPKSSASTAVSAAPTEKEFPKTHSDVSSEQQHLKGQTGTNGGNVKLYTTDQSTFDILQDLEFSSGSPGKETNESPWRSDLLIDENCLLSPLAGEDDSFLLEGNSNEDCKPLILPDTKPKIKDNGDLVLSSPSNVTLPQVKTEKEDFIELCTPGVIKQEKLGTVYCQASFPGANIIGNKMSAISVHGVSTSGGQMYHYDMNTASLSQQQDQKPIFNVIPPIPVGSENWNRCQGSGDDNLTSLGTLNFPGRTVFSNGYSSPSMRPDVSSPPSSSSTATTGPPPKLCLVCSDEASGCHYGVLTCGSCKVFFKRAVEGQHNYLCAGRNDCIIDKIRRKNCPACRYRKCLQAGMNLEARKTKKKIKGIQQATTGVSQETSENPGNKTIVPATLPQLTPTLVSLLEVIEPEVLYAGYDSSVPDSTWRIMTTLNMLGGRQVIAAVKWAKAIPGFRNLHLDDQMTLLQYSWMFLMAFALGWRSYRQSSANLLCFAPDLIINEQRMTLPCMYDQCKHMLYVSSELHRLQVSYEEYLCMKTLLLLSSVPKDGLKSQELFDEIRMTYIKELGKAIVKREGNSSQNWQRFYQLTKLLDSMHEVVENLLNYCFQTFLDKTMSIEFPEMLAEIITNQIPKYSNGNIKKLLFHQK
Cytochrome P450 1A2 (Homo sapiens), sequence (P05177 whole entry, looked up): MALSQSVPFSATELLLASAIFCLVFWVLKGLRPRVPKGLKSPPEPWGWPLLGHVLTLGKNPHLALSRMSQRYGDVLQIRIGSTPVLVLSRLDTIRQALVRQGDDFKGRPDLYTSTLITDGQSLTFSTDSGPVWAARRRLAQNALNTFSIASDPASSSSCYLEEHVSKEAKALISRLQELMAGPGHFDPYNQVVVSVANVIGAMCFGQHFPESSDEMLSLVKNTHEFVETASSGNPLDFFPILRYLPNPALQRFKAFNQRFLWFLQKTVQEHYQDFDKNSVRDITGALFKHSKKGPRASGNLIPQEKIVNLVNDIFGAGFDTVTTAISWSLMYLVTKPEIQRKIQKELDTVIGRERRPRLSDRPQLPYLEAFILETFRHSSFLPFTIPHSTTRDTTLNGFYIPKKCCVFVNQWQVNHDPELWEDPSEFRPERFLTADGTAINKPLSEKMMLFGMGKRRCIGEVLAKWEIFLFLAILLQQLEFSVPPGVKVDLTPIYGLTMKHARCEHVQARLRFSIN
Lysosomal acid glucosylceramidase (Homo sapiens), sequence (P04062 whole entry, looked up): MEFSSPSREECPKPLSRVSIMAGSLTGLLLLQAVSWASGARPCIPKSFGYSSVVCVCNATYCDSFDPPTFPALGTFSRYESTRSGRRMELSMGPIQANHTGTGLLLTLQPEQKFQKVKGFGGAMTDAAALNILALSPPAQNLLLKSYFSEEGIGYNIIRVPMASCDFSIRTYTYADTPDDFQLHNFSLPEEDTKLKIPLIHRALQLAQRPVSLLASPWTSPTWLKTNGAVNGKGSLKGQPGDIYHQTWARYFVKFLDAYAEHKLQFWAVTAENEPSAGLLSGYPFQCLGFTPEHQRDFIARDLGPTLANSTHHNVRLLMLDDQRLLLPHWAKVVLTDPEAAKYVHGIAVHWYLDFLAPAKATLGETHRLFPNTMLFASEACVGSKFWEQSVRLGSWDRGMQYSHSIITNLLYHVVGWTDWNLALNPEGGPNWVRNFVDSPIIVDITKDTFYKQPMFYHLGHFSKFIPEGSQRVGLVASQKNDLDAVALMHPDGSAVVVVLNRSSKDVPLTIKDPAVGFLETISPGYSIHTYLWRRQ

CC(C)(C)C(=O)CP(=O)(O)O
inactive: Potency [1] > 11.4 µM | activity change, negative = inhibition [2] 11.4% | Potency [3] | activity change, negative = inhibition [4] -0.88% | activity, negative = inhibition [5] -5.75% | Potency [6] > 46 µM | Potency [7] > 9.22 µM | activity change, negative = inhibition [8] 5.32% [at 11.4 µM]
